Experimental data published in PMC11062922 (Nature Chemical Biology, 2023).
Where two headings read alike, the source gives them in different places.

What was measured:
Set-up in all cases: species or system human, MV4-11 + K-562 + COLO205 + SK-N-BE2 + OVCAR-8
DDR2 = conditions: read-out: apparent Kd; compound concentrations:100 nM and 1000 nM (sheet 'Samples'); n = 1
PDGFRB = conditions: read-out: apparent Kd; compound concentrations:100 nM and 1000 nM (sheet 'Samples'); n = 1
DYRK1A = conditions: read-out: apparent Kd, n = 1
PRKD1 = conditions: read-out: apparent Kd; compound concentrations:100 nM and 1000 nM (sheet 'Samples'); n = 1
DJA1 = system: T1, DJA1; conditions: read-out: apparent Kd, n = 1
T1 construct: gene DNAJA1

GRAMD1A = conditions: read-out: apparent Kd; compound concentrations: 100 nM and 1000 nM (sheet 'Samples'), CATDS: 0.16329310208272499; n = 1
PDXK = conditions: read-out: apparent Kd, compound concentrations: 100 nM and 1000 nM (sheet 'Samples'), n = 1
STK16 = conditions: read-out: apparent Kd, compound concentrations: 100 nM and 1000 nM (sheet 'Samples'), n = 1
TAOK1 = conditions: read-out: apparent Kd; compound concentrations: 100 nM and 1000 nM (sheet 'Samples'), CATDS: 0.164417003355011; n = 1
TESK1 = conditions: read-out: apparent Kd, compound concentrations: 100 nM and 1000 nM (sheet 'Samples'), n = 1
TGFBR1 = conditions: read-out: apparent Kd; compound concentrations:100 nM and 1000 nM (sheet 'Samples'); n = 1
DHCR24 = conditions: read-out: apparent Kd, compound concentrations: 100 nM and 1000 nM (sheet 'Samples'), n = 1
NQO1 = conditions: read-out: apparent Kd; compound concentrations: 100 nM and 1000 nM (sheet 'Samples'), CATDS: 0.149856517044136; n = 1
PLK1 = conditions: read-out: apparent Kd; compound concentrations: 100 nM and 1000 nM (sheet 'Samples'), CATDS: 0.13672731586716499; n = 1
RIPK2 = conditions: read-out: apparent Kd; compound concentrations: 100 nM and 1000 nM (sheet 'Samples'), CATDS: 0.97549436112996002; n = 1
RIPK3 = conditions: read-out: apparent Kd; compound concentrations: 100 nM and 1000 nM (sheet 'Samples'), CATDS: 0.14106558052959201; n = 1
TP53RK = conditions: read-out: apparent Kd; compound concentrations: 100 nM and 1000 nM (sheet 'Samples'), CATDS: 0.13630649736476699; n = 1
PIK3C3 = conditions: read-out: apparent Kd; compound concentrations: 100 nM and 1000 nM (sheet 'Samples'), CATDS: 0.180657848529719; n = 1
PIK3CA = conditions: read-out: apparent Kd; compound concentrations: 100 nM and 1000 nM (sheet 'Samples'), CATDS: 0.62004014167069399; n = 1
STK4 = conditions: read-out: apparent Kd; compound concentrations: 100 nM and 1000 nM (sheet 'Samples'), CATDS: 0.1689879657386; n = 1
PIK3CB = conditions: read-out: apparent Kd; compound concentrations: 100 nM and 1000 nM (sheet 'Samples'), CATDS: 0.79841434313068305; n = 1
EIF5B = conditions: read-out: apparent Kd; compound concentrations: 100 nM and 1000 nM (sheet 'Samples'), CATDS: 0.317916944834297; n = 1
TOP2B = conditions: read-out: apparent Kd; compound concentrations: 100 nM and 1000 nM (sheet 'Samples'), CATDS: 0.32838798877743502; n = 1
GSK3A = conditions: read-out: apparent Kd; compound concentrations: 100 nM and 1000 nM (sheet 'Samples'), CATDS: 0.123144126228622; n = 1
GSK3B = conditions: read-out: apparent Kd; compound concentrations: 100 nM and 1000 nM (sheet 'Samples'), CATDS: 0.119624186553648; n = 1
HSP90AA1 = conditions: read-out: apparent Kd; compound concentrations: 100 nM and 1000 nM (sheet 'Samples'), CATDS: 5.4644283651895102E-2; n = 1
HSPE1 = conditions: read-out: apparent Kd; compound concentrations: 100 nM and 1000 nM (sheet 'Samples'), CATDS: 7.3409549069479094E-2; n = 1
ICK = conditions: read-out: apparent Kd; compound concentrations: 100 nM and 1000 nM (sheet 'Samples'), CATDS: 5.6639320482966701E-2; n = 1
PGK1 = conditions: read-out: apparent Kd; compound concentrations: 100 nM and 1000 nM (sheet 'Samples'), CATDS: 0.319923610407498; n = 1
PKM = conditions: read-out: apparent Kd; compound concentrations: 100 nM and 1000 nM (sheet 'Samples'), CATDS: 5.66229333393235E-2; n = 1
PRKCA = conditions: read-out: apparent Kd; compound concentrations: 100 nM and 1000 nM (sheet 'Samples'), CATDS: 8.5059417421235906E-2; n = 1
PRKCB = conditions: read-out: apparent Kd; compound concentrations: 100 nM and 1000 nM (sheet 'Samples'), CATDS: 6.0874586242987201E-2; n = 1
PRKCD = conditions: read-out: apparent Kd; compound concentrations: 100 nM and 1000 nM (sheet 'Samples'), CATDS: 9.6711614393648698E-2; n = 1
RPS6KA6 = conditions: read-out: apparent Kd; compound concentrations: 100 nM and 1000 nM (sheet 'Samples'), CATDS: 9.9145612858777904E-2; n = 1
EGFR = conditions: read-out: apparent Kd; compound concentrations: 100 nM and 1000 nM (sheet 'Samples'), CATDS: 1; n = 1
MAPK10 = conditions: read-out: apparent Kd; compound concentrations: 100 nM and 1000 nM (sheet 'Samples'), CATDS: 0.199019247687024; n = 1
MAPK11 = conditions: read-out: apparent Kd; compound concentrations: 100 nM and 1000 nM (sheet 'Samples'), CATDS: 0.17455940008728901; n = 1
MAPK14 = conditions: read-out: apparent Kd; compound concentrations: 100 nM and 1000 nM (sheet 'Samples'), CATDS: 0.87257547022931203; n = 1
MAPK9 = conditions: read-out: apparent Kd; compound concentrations: 100 nM and 1000 nM (sheet 'Samples'), CATDS: 0.189062450586059; n = 1
[1] = compound concentrations:100 nM and 1000 nM (sheet 'Samples')
[2] = compound concentrations: 100 nM and 1000 nM (sheet 'Samples'), CATDS: 1

SMILES: O=C(Nc1ccccc1)Nc1cccc(Oc2ccc3nccn3n2)c1 [TPKI-39]
- potency estimated from few doses (DDR2): 732 nM
- potency estimated from few doses (PDGFRB): 853 nM

SMILES: O=c1[nH]cc(-c2ccc(N3CCOCC3)cc2)c2sc(-c3cn[nH]c3)cc12 [GSK2276055A]
- potency estimated from few doses (DYRK1A; [1]): 810 nM
- potency estimated from few doses (PRKD1): 936 nM

SMILES: Cc1c(O)cccc1Nc1ccnc2ccc(C(F)(F)F)cc12.Cl [GW466413A]
- potency estimated from few doses (DJA1; compound concentrations: 100 nM and 1000 nM (sheet 'Samples'), CATDS: 0.25359634336132503): 686 nM
- potency estimated from few doses (GRAMD1A): 1490 nM
- potency estimated from few doses (PDXK; CATDS: 0.146836673645412): 1890 nM
- potency estimated from few doses (STK16; CATDS: 0.15656127155851701): 1630 nM
- potency estimated from few doses (TAOK1): 1470 nM
- potency estimated from few doses (TESK1; CATDS: 0.150305676910791): 1790 nM

SMILES: Cl.Oc1ccc(-c2nc(-c3ccccc3)[nH]c2-c2ccncc2)cc1 [SB-428218-A]
- potency estimated from few doses (DJA1; [2]): 108 nM

SMILES: Clc1ccc(-c2cc(-c3c[nH]nc3-c3ccccn3)ccn2)cc1 [GW681251X]
- potency estimated from few doses (DJA1; [1]): 843 nM
- potency estimated from few doses (TGFBR1): 856 nM

SMILES: CC(C)(C)S(=O)(=O)c1ccc2nccc(Nc3n[nH]c4ccc(F)cc34)c2c1 [GSK583]
- potency estimated from few doses (DHCR24; CATDS: 0.15237648069571999): 1410 nM
- potency estimated from few doses (NQO1): 1480 nM
- potency estimated from few doses (PLK1): 1910 nM
- potency estimated from few doses (RIPK2): 4.2 nM
- potency estimated from few doses (RIPK3): 1750 nM
- potency estimated from few doses (TP53RK): 1930 nM

SMILES: COc1cccc(NC(=O)NC2CCN(c3ccnc(Nc4ccc(F)cc4)n3)C2)c1 (centres unmarked) [GSK1379721A]
- potency estimated from few doses (DJA1; [2]): 1340 nM

SMILES: COc1ccc(NC(=O)c2ccoc2)cc1-c1ccc(C(=O)NCC2CC2)cc1 [GW810437X]
- potency estimated from few doses (DJA1; compound concentrations: 100 nM and 1000 nM (sheet 'Samples'), CATDS: 0.17319621372560801): 1720 nM
- potency estimated from few doses (PIK3C3): 1530 nM
- potency estimated from few doses (PIK3CA): 147 nM
- potency estimated from few doses (STK16; CATDS: 0.16232458546683101): 2060 nM
- potency estimated from few doses (STK4): 1830 nM

SMILES: Cc1c(Cn2c3ccccc3n3c(=O)cc(N4CCOCC4)nc23)cccc1C(F)(F)F [GSK2306394A]
- potency estimated from few doses (DJA1; compound concentrations: 100 nM and 1000 nM (sheet 'Samples'), CATDS: 0.30097601497631998): 653 nM
- potency estimated from few doses (PDXK; CATDS: 0.22598902737403401): 1920 nM
- potency estimated from few doses (PIK3CB): 66.7 nM

SMILES: Cc1ccc(NC(=O)Nc2ccc(Cl)cc2)cc1-c1ccc(C(=O)Nc2ccncc2)cc1 [GSK1398472A]
- potency estimated from few doses (DHCR24; CATDS: 0.35595473001681699): 1500 nM
- potency estimated from few doses (EIF5B): 1880 nM
- potency estimated from few doses (TOP2B): 1750 nM

SMILES: Cn1cc(C2=C(c3cn(CCN)c4ccccc34)C(=O)NC2=O)c2ccccc21 [RO0318045-000]
- potency estimated from few doses (DJA1; compound concentrations: 100 nM and 1000 nM (sheet 'Samples'), CATDS: 6.3500397257876304E-2): 1160 nM
- potency estimated from few doses (GSK3A): 269 nM
- potency estimated from few doses (GSK3B): 283 nM
- potency estimated from few doses (HSP90AA1): 1910 nM
- potency estimated from few doses (HSPE1): 782 nM
- potency estimated from few doses (ICK): 1670 nM
- potency estimated from few doses (PGK1): 63.9 nM
- potency estimated from few doses (PKM): 1680 nM
- potency estimated from few doses (PRKCA): 554 nM
- potency estimated from few doses (PRKCB): 1320 nM
- potency estimated from few doses (PRKCD): 423 nM
- potency estimated from few doses (RPS6KA6): 403 nM
- potency estimated from few doses (TESK1; CATDS: 5.61870576543727E-2): 1720 nM

SMILES: Fc1cccc(COc2ccc(Nc3ncnc4sc(-c5ccco5)cc34)cc2Cl)c1 [GSK969786A]
- potency estimated from few doses (EGFR): 815 nM

SMILES: C[C@H](CS(C)(=O)=O)Nc1ncc2cc(Oc3ccc(F)cc3F)c(=O)n(C)c2n1 [RO5043312-000]
- potency estimated from few doses (DYRK1A; compound concentrations: 100 nM and 1000 nM (sheet 'Samples'), CATDS: 0.12801866170396201): 1960 nM
- potency estimated from few doses (MAPK10): 398 nM
- potency estimated from few doses (MAPK11): 583 nM
- potency estimated from few doses (MAPK14): 10.8 nM
- potency estimated from few doses (MAPK9): 460 nM
